Calls of active or inactive are those of the source. Rule for the calls: active = hit-call score of the fitted dose curve at least 0.9, where 1 is the maximum; inactive = score below 0.9.
Experiments:
Details in all cases: mRNA level, 48 h; actives raise or lower the signal
[1] = read-out: adenosine kinase (ADK) gene, ADK (gene 132); assay: LTEA_HepaRG_ADK: Life Technologies and Expression Analysis (LTEA) Assay for adenosine kinase (ADK) gene using HepaRG (AID 2283471)
In short: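 Read-out is ADK transcript level measured by qRT-PCR and normalised to three housekeeping genes. Cells are human HepaRG, dosed for 48 h at up to 100 uM in 0.5% DMSO. Gain or loss of signal is fitted against DMSO controls.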

[2] = read-out: Alpha-fetoprotein (AFP) gene, AFP (gene 174); assay: LTEA_HepaRG_AFP: Life Technologies and Expression Analysis (LTEA) Assay for Alpha-fetoprotein (AFP) gene using HepaRG (AID 2283472)
In short: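 qRT-PCR (Fluidigm TaqMan) readout of AFP transcript, normalized to three housekeeping genes, fitted bidirectionally against 0.5% DMSO baseline. HepaRG cells received chemicals for 48 h in serum-free induction medium, top concentration 100 uM, half-log steps.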

[3] = read-out: BCL2L11 (gene 10018); assay: LTEA_HepaRG_BCL2L11: Life Technologies and Expression Analysis (LTEA) Assay for Bcl-2 (BCL2L11) gene using HepaRG (AID 2283473)
In short: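 Differentiated human HepaRG cells in serum-free induction medium were exposed in duplicate for 48 h to eight concentrations (top 100 uM, half-log steps, 0.5% DMSO). BCL2L11 mRNA was quantified by TaqMan qRT-PCR, normalized to ACTB/GAPDH/POLR2A, bidirectional fit versus DMSO.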

[4] = read-out: Apolipoprotein A-V (APOA5) gene, APOA5 (gene 116519); assay: LTEA_HepaRG_APOA5: Life Technologies and Expression Analysis (LTEA) Assay for Apolipoprotein A-V (APOA5) gene using HepaRG (AID 2283474)
In short: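 Differentiated human HepaRG cells were exposed in duplicate for 48 h to eight half-log concentrations from 100 uM in 0.5% DMSO. APOA5 mRNA was quantified by TaqMan qRT-PCR, normalized to ACTB, GAPDH and POLR2A, and fitted bidirectionally against DMSO.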

[5] = read-out: Bcl-2 (BID) gene, BID (gene 637); assay: LTEA_HepaRG_BID: Life Technologies and Expression Analysis (LTEA) Assay for Bcl-2 (BID) gene using HepaRG (AID 2283476)
In short: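 HepaRG, 48 h exposure, 8-pt half-log series, top 100 uM, 0.5% DMSO vehicle, duplicates. Readout: BID mRNA by TaqMan qRT-PCR; housekeeping-normalized; bidirectional curve fit vs DMSO baseline.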

[6] = read-out: Caspase-3 (Homo sapiens) (UniProt P42574); assay: LTEA_HepaRG_CASP3: Life Technologies and Expression Analysis (LTEA) Assay for cysteine-aspartic acid protease (CASP3) using HepaRG (AID 2283477)
In short: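 Differentiated human HepaRG cells in serum-free induction medium were exposed 48 h to 8-point half-log concentrations from 100 uM (0.5% DMSO vehicle). CASP3 mRNA was measured by qRT-PCR, normalised to ACTB, GAPDH and POLR2A, with bidirectional fitting against DMSO.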

[7] = read-out: Cytochrome P450 (CYP24A1), CYP24A1 (gene 1591); assay: LTEA_HepaRG_CYP24A1: Life Technologies and Expression Analysis (LTEA) Assay for Cytochrome P450 (CYP24A1) using HepaRG (AID 2283478)
In short: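 Differentiated HepaRG cells, pre-cultured 48 h, were exposed in duplicate for 48 h in serum-free induction medium to 8 half-log concentrations (top 100 uM, 0.5% DMSO). CYP24A1 mRNA was quantified by TaqMan qRT-PCR, normalized to ACTB/GAPDH/POLR2A, fitted bidirectionally versus DMSO.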

[8] = read-out: Cytochrome P450 (CYP1A2), CYP1A2 (gene 1544); assay: LTEA_HepaRG_CYP1A2: Life Technologies and Expression Analysis (LTEA) Assay for Cytochrome P450 (CYP1A2) using HepaRG (AID 2283479)
In short: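 Differentiated human HepaRG cells in serum-free induction medium were exposed in duplicate for 48 h to 8-point half-log concentrations up to 100 uM in 0.5% DMSO. CYP1A2 mRNA measured by qRT-PCR, normalized to ACTB, GAPDH, POLR2A; bidirectional fit vs DMSO.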

[9] = read-out: cysteine-aspartic acid protease (CASP8), CASP8 (gene 841); assay: LTEA_HepaRG_CASP8: Life Technologies and Expression Analysis (LTEA) Assay for cysteine-aspartic acid protease (CASP8) using HepaRG (AID 2283480)
In short: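 CASP8 transcript measured by TaqMan qRT-PCR with ACTB/GAPDH/POLR2A normalization, after 48 h chemical exposure of HepaRG cells in serum-free induction medium. Eight concentrations, top 100 uM, half-log steps, 0.5% DMSO vehicle; fits in both directions versus DMSO.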

[10] = read-out: Cytochrome P450 2C19 (Homo sapiens) (UniProt P33261); assay: LTEA_HepaRG_CYP2C19: Life Technologies and Expression Analysis (LTEA) Assay for CYP2C19 using HepaRG (AID 2283482)
In short: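 Differentiated human HepaRG cells were exposed for 48 h in serum-free induction medium to 8 concentrations (top 100 uM, half-log steps, 0.5% DMSO). CYP2C19 mRNA was measured by qRT-PCR, normalized to ACTB/GAPDH/POLR2A, and fitted bidirectionally against DMSO.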

[11] = read-out: CYP2C8 (gene 1558); assay: LTEA_HepaRG_CYP2C8: Life Technologies and Expression Analysis (LTEA) Assay for CYP2C8 using HepaRG (AID 2283483)
In short: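 CYP2C8 expression measured by TaqMan qRT-PCR and normalized to three housekeeping genes. HepaRG cultures were treated for 48 h with an eight-point half-log series topping at 100 uM, vehicle 0.5% DMSO, duplicates; fitted both directions against DMSO.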

[12] = read-out: CYP2C9 (gene 1559); assay: LTEA_HepaRG_CYP2C9: Life Technologies and Expression Analysis (LTEA) Assay for CYP2C9 using HepaRG (AID 2283484)
In short: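 CYP2C9 transcript level, quantified by TaqMan qRT-PCR against three housekeeping genes, was fitted bidirectionally relative to 0.5% DMSO. HepaRG cultures were treated 48 h, in duplicate, at eight half-log concentrations topping at 100 uM.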

[13] = read-out: CYP2E1 (gene 1571); assay: LTEA_HepaRG_CYP2E1: Life Technologies and Expression Analysis (LTEA) Assay for CYP2E1 using HepaRG (AID 2283485)
In short: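 CYP2E1 transcript was measured by TaqMan qRT-PCR in human HepaRG cultures after 48 h chemical exposure (top 100 uM, half-log steps, 0.5% DMSO vehicle). Housekeeping-gene normalization; gain or loss fitted relative to DMSO baseline.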

[14] = read-out: CYP4A11 (gene 1579); assay: LTEA_HepaRG_CYP4A11: Life Technologies and Expression Analysis (LTEA) Assay for CYP4A11 using HepaRG (AID 2283486)
In short: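 Differentiated HepaRG cells, serum-free induction medium, exposed 48 h in duplicate to 8-point half-log series from 100 uM in 0.5% DMSO. CYP4A11 mRNA measured by qRT-PCR, normalized to ACTB, GAPDH, POLR2A; bidirectional fit versus DMSO.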

[15] = read-out: Cytochrome P450 3A4 (Homo sapiens) (UniProt P08684); assay: LTEA_HepaRG_CYP3A4: Life Technologies and Expression Analysis (LTEA) Assay for CYP3A4 using HepaRG (AID 2283487)
In short: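 HepaRG, 48 h exposure, 8-pt CRC from 100 uM (half-log), 0.5% DMSO, duplicates; serum-free induction medium. Readout: CYP3A4 mRNA, qRT-PCR, ACTB/GAPDH/POLR2A normalization. Bidirectional fit vs DMSO.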

[16] = read-out: DNA damage-inducible transcript 3 (DDIT3), DDIT3 (gene 1649); assay: LTEA_HepaRG_DDIT3: Life Technologies and Expression Analysis (LTEA) Assay for DNA damage-inducible transcript 3 (DDIT3) using HepaRG (AID 2283488)
In short: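 qRT-PCR readout (Fluidigm TaqMan), housekeeping-normalized to ACTB, GAPDH, POLR2A. HepaRG cells, 48 h exposure, 8-point half-log series from 100 uM in 0.5% DMSO, duplicates. Gain or loss of signal fitted against DMSO baseline.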

[17] = read-out: Pro-epidermal growth factor (Homo sapiens) (UniProt P01133); assay: LTEA_HepaRG_EGF: Life Technologies and Expression Analysis (LTEA) Assay for Epidermal growth factor (EGF) using HepaRG (AID 2283489)
In short: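 Differentiated human HepaRG cells, plated 48 h then switched to serum-free induction medium, were exposed for 48 h to test chemicals (8-point half-log series, top 100 uM, 0.5% DMSO). EGF mRNA was quantified by qRT-PCR, normalized to ACTB, GAPDH, POLR2A.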

[18] = read-out: Early growth response protein 1 (EGR1) transcription factor, EGR1 (gene 1958); assay: LTEA_HepaRG_EGR1: Life Technologies and Expression Analysis (LTEA) Assay for Early growth response protein 1 (EGR1) transcription factor using HepaRG (AID 2283490)
In short: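 EGR1 transcript levels quantified by qRT-PCR (Fluidigm arrays) against three housekeeping genes after 48 h chemical exposure of HepaRG cells. Eight-point half-log series topping at 100 uM, 0.5% DMSO vehicle, analyzed for gain or loss.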

[19] = read-out: Apoptosis regulator Bcl-2 (Homo sapiens) (UniProt P10415); assay: LTEA_HepaRG_BCL2: Life Technologies and Expression Analysis (LTEA) Assay for Bcl-2 gene using HepaRG (AID 2283475)
In short: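 qRT-PCR read-out (Fluidigm TaqMan) of BCL2 transcript, normalised to three housekeeping genes, after 48 h chemical exposure of HepaRG cells; 8-point half-log series, top 100 uM, 0.5% DMSO vehicle. Gain or loss of signal fitted relative to DMSO baseline.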

[20] = read-out: Cytochrome P450 (CYP2B6), CYP2B6 (gene 1555); assay: LTEA_HepaRG_CYP2B6: Life Technologies and Expression Analysis (LTEA) Assay for Cytochrome P450 (CYP2B6) using HepaRG (AID 2283481)
In short: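 Differentiated HepaRG cells, serum-free induction medium, exposed 48 h in duplicate to 8-point half-log concentrations from 100 uM in 0.5% DMSO. CYP2B6 mRNA by qRT-PCR, normalized to ACTB, GAPDH, POLR2A; bidirectional fit versus DMSO.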

Measured: AC50

Chain of Cytochrome P450 2C19 (Homo sapiens) (P33261 whole entry, looked up): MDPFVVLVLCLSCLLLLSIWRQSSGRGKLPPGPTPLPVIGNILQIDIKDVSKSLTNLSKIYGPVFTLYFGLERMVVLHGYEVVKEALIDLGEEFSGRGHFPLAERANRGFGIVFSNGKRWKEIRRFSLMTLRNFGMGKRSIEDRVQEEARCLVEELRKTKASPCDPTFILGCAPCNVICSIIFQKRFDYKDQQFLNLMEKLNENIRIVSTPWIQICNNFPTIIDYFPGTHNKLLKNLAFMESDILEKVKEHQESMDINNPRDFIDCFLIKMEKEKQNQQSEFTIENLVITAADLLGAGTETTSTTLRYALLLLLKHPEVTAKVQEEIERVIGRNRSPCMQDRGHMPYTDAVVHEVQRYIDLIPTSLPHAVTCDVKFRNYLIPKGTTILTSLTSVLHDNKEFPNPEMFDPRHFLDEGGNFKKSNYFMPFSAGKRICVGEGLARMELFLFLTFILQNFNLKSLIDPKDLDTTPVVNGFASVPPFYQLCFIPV
Chain of Cytochrome P450 3A4 (Homo sapiens) (P08684 whole entry, looked up): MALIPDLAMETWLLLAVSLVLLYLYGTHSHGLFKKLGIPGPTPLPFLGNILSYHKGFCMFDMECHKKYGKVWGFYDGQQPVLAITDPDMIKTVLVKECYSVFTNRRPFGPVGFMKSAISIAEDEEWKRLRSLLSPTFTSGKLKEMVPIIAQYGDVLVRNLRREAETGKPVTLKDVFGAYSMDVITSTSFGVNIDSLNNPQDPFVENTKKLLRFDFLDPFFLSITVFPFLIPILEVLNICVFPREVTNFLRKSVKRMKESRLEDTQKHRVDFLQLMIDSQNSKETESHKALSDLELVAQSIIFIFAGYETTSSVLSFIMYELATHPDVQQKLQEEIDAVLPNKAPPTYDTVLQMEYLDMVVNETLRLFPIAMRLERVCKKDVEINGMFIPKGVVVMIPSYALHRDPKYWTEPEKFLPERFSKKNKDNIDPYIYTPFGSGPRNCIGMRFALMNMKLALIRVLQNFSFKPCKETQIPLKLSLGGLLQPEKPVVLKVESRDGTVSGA
Chain of Apoptosis regulator Bcl-2 (Homo sapiens) (P10415 whole entry, looked up): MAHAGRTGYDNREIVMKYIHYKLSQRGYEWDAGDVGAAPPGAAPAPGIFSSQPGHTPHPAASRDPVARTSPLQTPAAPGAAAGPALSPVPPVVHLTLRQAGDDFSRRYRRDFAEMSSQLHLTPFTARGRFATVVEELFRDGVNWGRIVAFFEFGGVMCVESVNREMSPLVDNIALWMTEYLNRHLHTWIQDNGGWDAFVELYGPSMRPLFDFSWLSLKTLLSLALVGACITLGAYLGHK
Chain of Caspase-3 (Homo sapiens) (P42574 whole entry, looked up): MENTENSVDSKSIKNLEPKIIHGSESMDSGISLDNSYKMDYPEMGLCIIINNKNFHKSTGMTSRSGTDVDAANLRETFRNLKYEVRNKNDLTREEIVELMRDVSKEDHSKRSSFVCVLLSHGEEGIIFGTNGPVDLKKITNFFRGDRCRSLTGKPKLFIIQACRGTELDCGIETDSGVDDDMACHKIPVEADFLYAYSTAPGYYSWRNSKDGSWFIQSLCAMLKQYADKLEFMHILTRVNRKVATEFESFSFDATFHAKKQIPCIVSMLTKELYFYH

CCCCCCCCCCCCCCCCO
active: [13] 50 µM | [14] 16.8 µM
not listed: [19] | [20]
inactive: all other assays above

CCCCOC(=O)CCCCC(=O)OCCCC
active: [8] 50 µM
not listed: [1]
inactive: all other assays above

Cc1occc(=O)c1O
not listed: [1]
inactive: all other assays above

O=[Si]=O
active: [8] 50 µM | [20] 0.099 µM
not listed: [1] | [17]
inactive: all other assays above

CC(=O)S[C@H](C(=O)N[C@H]1Cc2ccccc2[C@H]2CCC[C@@H](C(=O)O)N2C1=O)C(C)C
not listed: [1] | [13]
inactive: all other assays above

COc1ccc(C(=O)Nc2nc3ccccc3c(NCc3ccccc3)c2C#N)cc1
active: [2] 21.7 µM | [3] 10.8 µM | [7] 0.00721 µM | [8] 3 µM | [10] 22.1 µM | [11] 16.7 µM | [12] 16.3 µM | [13] 20 µM | [14] 28.3 µM | [18] 21.7 µM
inactive: [1] | [4] | [5] | [6] | [9] | [15] | [16] | [17]

Nc1nc(Cl)nc2c1ncn2[C@H]1C[C@H](O)[C@@H](CO)O1
active: [2] 1.72 µM | [4] 1.12 µM | [8] 0.715 µM | [20] 1.22 µM | [10] 2.05 µM | [11] 1 µM | [12] 1.07 µM | [13] 0.879 µM | [14] 1.41 µM | [18] 0.272 µM
inactive: [3] | [19] | [5] | [6] | [7] | [9] | [16] | [17]

COc1ccc(OC(F)(F)F)cc1CN[C@H]1CCCN[C@H]1c1ccccc1
active: [2] 9.61 µM | [3] 84.5 µM | [6] 81.8 µM | [8] 15.8 µM | [20] 86.1 µM | [10] 2.8 µM | [12] 83.7 µM | [13] 16.8 µM | [14] 9.12 µM | [15] 91.9 µM | [16] 72.8 µM | [17] 50 µM | [18] 86.6 µM
inactive: [4] | [19] | [5] | [7] | [9] | [11]

c1ccc2occc2c1
not listed: [19] | [20]
inactive: all other assays above

O=C(NS(=O)(=O)/C=C/c1cccs1)c1ccc(F)cc1Br
active: [2] 50 µM | [10] 13 µM | [13] 25.3 µM | [14] 14.1 µM | [15] 5.73 µM
not listed: [1]
inactive: all other assays above

CC(C)(C)c1ccccc1
not listed: [19]
inactive: all other assays above

CS(=O)(=O)c1ccc([C@@H](C[C@H]2CCC(=O)C2)C(=O)Nc2cnccn2)cc1Cl
active: [1] 0.952 µM | [2] 0.908 µM | [3] 1.15 µM | [4] 50 µM | [5] 2.25 µM | [6] 0.843 µM | [9] 1.2 µM | [10] 1.38 µM | [11] 1.09 µM | [16] 18.6 µM | [17] 23.5 µM
inactive: [12] | [13] | [14] | [18]

O=C1NC(=O)C(c2ccccc2)(c2ccccc2)N1
active: [8] 50 µM | [10] 14.1 µM | [11] 13.1 µM | [13] 29.7 µM | [14] 12.1 µM
not listed: [15] | [19] | [20]
inactive: all other assays above

O=NO
not listed: [19] | [20]
inactive: all other assays above
